In ChEMBL document CHEMBL1961873, “Compounds: GSK PKIS; Assays: Nanosyn kinase panel” (2012):

What was measured:
[1] = molecular target: Mitogen-activated protein kinase 3 (Homo sapiens) (UniProt P27361); details: at 1 µM;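 note: values are mean percent inhibition of MAPK3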
[2] = molecular target: SRSF protein kinase 3 (Homo sapiens) (UniProt Q9UPE1); details: at 0.1 µM
[3] = molecular target: SRSF protein kinase 3 (Homo sapiens) (UniProt Q9UPE1); details: at 1 µM
[4] = molecular target: Mitogen-activated protein kinase 14 (Homo sapiens) (UniProt Q16539); details: at 0.1 µM
Chain of Mitogen-activated protein kinase 14 (Homo sapiens) (Q16539 whole entry): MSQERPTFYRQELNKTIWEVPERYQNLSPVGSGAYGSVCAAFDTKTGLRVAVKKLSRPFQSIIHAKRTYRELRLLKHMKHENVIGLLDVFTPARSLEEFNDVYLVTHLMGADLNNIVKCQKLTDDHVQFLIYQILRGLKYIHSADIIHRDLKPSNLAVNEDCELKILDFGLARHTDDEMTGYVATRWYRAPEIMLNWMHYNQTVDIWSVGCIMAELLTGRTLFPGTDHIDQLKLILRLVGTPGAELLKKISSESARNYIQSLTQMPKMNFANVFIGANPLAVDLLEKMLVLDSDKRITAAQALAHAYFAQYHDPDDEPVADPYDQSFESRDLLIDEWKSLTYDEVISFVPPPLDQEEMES

[5] = molecular target: Mitogen-activated protein kinase 14 (Homo sapiens) (UniProt Q16539); details: at 1 µM
[6] = molecular target: Mitogen-activated protein kinase 11 (Homo sapiens) (UniProt Q15759); details: at 0.1 µM
Chain of Mitogen-activated protein kinase 11 (Homo sapiens) (Q15759 whole entry): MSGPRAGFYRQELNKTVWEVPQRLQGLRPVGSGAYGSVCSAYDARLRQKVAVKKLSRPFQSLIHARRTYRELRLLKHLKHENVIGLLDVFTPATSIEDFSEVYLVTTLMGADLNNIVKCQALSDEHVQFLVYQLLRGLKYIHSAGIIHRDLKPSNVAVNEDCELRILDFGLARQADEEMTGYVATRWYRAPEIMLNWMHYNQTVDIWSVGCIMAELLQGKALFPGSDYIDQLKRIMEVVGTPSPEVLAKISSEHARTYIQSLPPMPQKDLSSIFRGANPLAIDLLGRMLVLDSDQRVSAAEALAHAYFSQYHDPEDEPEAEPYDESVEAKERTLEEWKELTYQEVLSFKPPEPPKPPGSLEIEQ

[7] = molecular target: Mitogen-activated protein kinase 11 (Homo sapiens) (UniProt Q15759); details: at 1 µM
[8] = molecular target: T1, Mitogen-activated protein kinase 13 (Homo sapiens) (UniProt O15264); details: at 0.1 µM
T1 sequence (whole entry): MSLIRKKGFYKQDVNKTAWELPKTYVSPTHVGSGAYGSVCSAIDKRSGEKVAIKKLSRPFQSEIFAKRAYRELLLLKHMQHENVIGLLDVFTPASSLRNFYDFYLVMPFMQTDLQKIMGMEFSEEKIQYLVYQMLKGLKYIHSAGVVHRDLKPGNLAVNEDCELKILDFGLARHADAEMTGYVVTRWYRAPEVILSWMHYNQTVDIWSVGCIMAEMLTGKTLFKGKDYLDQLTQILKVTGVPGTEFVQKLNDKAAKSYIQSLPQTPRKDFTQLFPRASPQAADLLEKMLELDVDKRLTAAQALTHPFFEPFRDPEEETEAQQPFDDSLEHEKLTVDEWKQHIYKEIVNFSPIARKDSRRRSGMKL

[9] = molecular target: T1, Mitogen-activated protein kinase 13 (Homo sapiens); details: at 1 µM
[10] = molecular target: T2, Mitogen-activated protein kinase 12 (Homo sapiens) (UniProt P53778); details: at 0.1 µM
T2 sequence (whole entry): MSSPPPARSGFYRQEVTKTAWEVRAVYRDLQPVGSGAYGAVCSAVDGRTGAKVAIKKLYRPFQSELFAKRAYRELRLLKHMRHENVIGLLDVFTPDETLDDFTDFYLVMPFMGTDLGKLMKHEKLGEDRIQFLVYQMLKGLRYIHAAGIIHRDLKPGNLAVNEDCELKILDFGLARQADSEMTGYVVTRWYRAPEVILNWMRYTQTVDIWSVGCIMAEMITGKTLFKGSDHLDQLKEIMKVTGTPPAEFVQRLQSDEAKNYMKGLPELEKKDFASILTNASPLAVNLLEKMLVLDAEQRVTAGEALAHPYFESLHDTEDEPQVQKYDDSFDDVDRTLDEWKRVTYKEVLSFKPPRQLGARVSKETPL

[11] = molecular target: T2, Mitogen-activated protein kinase 12 (Homo sapiens); details: at 1 µM
[12] = molecular target: SRSF protein kinase 1 (Homo sapiens) (UniProt Q96SB4); details: at 0.1 µM
Chain of SRSF protein kinase 1 (Homo sapiens) (Q96SB4 whole entry, canonical isoform): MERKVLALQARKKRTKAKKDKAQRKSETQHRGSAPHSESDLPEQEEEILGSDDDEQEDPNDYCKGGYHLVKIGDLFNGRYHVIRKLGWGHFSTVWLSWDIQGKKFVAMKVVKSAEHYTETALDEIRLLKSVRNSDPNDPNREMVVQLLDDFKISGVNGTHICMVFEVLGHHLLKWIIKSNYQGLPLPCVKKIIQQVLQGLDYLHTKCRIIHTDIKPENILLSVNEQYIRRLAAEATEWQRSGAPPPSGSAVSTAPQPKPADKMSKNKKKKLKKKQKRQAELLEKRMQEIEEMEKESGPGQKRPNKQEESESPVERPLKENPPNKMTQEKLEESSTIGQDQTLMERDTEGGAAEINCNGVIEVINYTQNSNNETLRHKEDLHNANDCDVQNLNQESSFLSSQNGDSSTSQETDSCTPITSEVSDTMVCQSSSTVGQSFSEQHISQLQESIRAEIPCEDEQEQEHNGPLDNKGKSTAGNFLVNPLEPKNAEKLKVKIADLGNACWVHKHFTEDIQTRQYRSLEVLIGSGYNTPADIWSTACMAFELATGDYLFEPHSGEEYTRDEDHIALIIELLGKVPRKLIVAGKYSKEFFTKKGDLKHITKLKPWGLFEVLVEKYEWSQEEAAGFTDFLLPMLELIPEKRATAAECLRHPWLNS

[13] = molecular target: SRSF protein kinase 1 (Homo sapiens) (UniProt Q96SB4); details: at 1 µM
[14] = molecular target: Phosphatidylinositol 4,5-bisphosphate 3-kinase catalytic subunit alpha isoform (Homo sapiens) (UniProt P42336); details: at 0.1 µM
Chain of Phosphatidylinositol 4,5-bisphosphate 3-kinase catalytic subunit alpha isoform (Homo sapiens) (P42336 whole entry, canonical isoform): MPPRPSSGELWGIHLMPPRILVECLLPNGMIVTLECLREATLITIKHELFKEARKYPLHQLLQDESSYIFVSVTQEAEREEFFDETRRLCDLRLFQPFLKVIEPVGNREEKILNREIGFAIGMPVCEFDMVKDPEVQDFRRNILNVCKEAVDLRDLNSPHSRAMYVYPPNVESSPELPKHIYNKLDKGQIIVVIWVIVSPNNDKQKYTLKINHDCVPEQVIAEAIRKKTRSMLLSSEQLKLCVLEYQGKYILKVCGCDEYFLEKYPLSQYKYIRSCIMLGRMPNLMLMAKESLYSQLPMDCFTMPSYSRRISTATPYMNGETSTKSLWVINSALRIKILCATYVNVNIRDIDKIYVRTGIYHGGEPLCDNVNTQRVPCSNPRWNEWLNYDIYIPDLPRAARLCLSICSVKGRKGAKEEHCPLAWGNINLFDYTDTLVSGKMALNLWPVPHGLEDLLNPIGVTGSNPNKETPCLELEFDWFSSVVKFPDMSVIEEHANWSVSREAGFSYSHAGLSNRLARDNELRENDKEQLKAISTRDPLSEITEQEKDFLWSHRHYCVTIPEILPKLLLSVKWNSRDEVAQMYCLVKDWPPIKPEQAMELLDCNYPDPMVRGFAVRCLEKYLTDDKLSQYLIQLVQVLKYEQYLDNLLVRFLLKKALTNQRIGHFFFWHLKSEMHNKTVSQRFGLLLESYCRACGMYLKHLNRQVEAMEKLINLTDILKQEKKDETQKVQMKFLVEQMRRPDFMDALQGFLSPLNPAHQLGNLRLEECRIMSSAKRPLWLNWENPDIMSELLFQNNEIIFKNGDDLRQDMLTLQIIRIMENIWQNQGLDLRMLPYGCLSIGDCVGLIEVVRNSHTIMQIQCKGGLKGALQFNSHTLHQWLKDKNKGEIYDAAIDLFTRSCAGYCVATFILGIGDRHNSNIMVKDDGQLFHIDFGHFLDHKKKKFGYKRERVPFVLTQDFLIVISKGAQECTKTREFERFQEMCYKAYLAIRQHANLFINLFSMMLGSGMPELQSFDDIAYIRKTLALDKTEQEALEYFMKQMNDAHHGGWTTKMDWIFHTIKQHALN

[15] = molecular target: Phosphatidylinositol 4,5-bisphosphate 3-kinase catalytic subunit alpha isoform (Homo sapiens) (UniProt P42336); details: at 1 µM
[16] = molecular target: T3, Phosphatidylinositol 4,5-bisphosphate 3-kinase catalytic subunit delta isoform (Homo sapiens) (UniProt O00329); details: at 0.1 µM
T3 sequence (whole entry): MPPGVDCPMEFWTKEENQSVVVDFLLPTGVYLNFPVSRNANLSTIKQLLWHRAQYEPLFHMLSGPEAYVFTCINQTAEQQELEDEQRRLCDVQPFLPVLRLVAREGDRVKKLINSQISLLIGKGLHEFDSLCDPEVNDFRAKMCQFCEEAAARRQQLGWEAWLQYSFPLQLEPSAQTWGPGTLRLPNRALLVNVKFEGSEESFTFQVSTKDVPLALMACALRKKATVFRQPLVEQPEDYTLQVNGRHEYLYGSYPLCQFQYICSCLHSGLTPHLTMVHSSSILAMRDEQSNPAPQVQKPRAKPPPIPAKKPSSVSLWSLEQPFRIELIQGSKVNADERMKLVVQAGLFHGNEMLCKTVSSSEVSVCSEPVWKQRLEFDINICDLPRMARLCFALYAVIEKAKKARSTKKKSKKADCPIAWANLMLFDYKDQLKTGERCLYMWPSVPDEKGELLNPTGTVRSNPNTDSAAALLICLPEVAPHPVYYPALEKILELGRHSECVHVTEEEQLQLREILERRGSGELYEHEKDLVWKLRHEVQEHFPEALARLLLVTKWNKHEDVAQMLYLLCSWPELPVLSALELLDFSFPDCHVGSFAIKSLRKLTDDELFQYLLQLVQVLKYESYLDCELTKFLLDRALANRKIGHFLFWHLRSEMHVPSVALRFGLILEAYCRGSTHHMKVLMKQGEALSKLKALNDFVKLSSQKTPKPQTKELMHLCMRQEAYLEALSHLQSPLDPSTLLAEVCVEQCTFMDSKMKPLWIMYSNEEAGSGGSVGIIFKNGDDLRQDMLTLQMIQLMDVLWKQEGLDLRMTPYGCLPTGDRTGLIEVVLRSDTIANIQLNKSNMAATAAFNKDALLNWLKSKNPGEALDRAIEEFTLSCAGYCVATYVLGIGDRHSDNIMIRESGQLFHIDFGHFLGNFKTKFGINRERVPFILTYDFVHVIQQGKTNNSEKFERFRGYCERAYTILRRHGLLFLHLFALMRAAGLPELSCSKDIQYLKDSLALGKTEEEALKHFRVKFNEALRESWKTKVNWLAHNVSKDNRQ

[17] = molecular target: T3, Phosphatidylinositol 4,5-bisphosphate 3-kinase catalytic subunit delta isoform (Homo sapiens); details: at 1 µM
[18] = molecular target: Phosphatidylinositol 4-kinase beta (Homo sapiens) (UniProt Q9UBF8); details: at 0.1 µM
Chain of Phosphatidylinositol 4-kinase beta (Homo sapiens) (Q9UBF8 2-816 limits assumed): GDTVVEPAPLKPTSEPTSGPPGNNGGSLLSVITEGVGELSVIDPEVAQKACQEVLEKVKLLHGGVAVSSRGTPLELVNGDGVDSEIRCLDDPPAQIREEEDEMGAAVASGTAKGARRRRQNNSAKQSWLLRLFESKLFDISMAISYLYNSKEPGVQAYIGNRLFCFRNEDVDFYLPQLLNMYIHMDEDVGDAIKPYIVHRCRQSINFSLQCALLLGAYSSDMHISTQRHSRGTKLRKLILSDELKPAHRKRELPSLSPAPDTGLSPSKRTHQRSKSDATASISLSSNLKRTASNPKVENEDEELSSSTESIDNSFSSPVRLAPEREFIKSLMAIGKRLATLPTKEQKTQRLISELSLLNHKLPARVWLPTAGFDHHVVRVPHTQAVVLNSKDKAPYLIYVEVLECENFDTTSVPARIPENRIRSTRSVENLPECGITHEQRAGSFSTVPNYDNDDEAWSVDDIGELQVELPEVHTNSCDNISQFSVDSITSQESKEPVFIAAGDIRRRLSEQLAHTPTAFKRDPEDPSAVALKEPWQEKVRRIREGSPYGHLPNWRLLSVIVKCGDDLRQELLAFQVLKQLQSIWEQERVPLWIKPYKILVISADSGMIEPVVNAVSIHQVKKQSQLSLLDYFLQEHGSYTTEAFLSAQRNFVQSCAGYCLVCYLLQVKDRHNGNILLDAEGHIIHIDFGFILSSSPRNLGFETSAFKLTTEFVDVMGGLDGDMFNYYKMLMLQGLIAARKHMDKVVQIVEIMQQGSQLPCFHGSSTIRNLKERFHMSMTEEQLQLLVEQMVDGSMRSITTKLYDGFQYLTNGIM

[19] = molecular target: Phosphatidylinositol 4-kinase beta (Homo sapiens) (UniProt Q9UBF8); details: at 1 µM
[20] = molecular target: Sphingosine kinase 1 (Homo sapiens) (UniProt Q9NYA1); details: at 0.1 µM;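 note: mean percent inhibition of SPHK1 activity, measured within the GSK PKIS screening panel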
Chain of Sphingosine kinase 1 (Homo sapiens) (Q9NYA1 whole entry): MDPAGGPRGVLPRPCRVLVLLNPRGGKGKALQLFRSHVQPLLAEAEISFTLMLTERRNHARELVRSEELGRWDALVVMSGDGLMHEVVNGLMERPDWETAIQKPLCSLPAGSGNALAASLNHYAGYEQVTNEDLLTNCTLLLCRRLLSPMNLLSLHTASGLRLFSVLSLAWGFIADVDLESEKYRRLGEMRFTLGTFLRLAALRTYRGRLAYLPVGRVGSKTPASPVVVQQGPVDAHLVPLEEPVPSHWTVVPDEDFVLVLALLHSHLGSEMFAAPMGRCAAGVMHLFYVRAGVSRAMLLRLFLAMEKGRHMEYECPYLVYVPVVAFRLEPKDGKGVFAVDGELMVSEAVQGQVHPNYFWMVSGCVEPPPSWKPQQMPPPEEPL

Chain of SRSF protein kinase 3 (Homo sapiens) (Q9UPE1 whole entry): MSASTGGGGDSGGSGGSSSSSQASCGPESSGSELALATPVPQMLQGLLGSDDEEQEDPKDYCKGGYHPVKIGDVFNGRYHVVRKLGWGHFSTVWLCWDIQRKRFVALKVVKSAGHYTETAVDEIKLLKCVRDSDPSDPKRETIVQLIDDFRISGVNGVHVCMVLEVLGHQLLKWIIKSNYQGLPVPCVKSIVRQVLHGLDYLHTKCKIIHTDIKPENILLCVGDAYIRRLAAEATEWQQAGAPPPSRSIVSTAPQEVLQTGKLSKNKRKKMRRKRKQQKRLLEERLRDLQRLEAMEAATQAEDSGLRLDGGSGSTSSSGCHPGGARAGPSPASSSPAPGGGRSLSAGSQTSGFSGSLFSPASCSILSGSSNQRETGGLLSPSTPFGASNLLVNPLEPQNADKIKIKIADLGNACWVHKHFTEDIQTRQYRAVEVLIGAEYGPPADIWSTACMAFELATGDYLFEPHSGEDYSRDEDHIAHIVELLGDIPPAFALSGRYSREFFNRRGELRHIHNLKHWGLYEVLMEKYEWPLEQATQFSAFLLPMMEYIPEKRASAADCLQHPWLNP
Chain of Mitogen-activated protein kinase 3 (Homo sapiens) (P27361 whole entry): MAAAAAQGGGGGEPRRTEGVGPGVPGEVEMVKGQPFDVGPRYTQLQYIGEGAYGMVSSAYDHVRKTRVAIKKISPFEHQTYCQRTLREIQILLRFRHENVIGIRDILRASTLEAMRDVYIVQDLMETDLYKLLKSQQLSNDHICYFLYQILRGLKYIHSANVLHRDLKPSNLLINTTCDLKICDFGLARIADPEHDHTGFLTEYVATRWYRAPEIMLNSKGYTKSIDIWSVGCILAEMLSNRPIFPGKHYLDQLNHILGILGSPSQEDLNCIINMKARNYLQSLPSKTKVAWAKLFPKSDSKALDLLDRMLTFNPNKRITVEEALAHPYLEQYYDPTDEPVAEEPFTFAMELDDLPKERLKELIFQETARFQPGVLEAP

SMILES | inhibition [1] [%] | inhibition [2] [%] | inhibition [3] [%] | inhibition [4] [%] | inhibition [5] [%] | inhibition [6] [%] | inhibition [7] [%] | inhibition [8] [%] | inhibition [9] [%] | inhibition [10] [%] | inhibition [11] [%] | inhibition [12] [%] | inhibition [13] [%] | inhibition [14] [%] | inhibition [15] [%] | inhibition [16] [%] | inhibition [17] [%] | inhibition [18] [%] | inhibition [19] [%] | inhibition [20] [%]
COc1cccc(-n2ncc3c(N/N=C/c4ccncc4)ncnc32)c1 | 7.65 | -0.94 | 1.8 | 9.43 | 16.4 | 4.02 | 10.8 | 7.88 | 43.3 | 5.45 | 14.1 | -1.14 | 4.65 | 3.22 | 7.14 | 2.66 | 10 | -3.14 | 1.7 | -0.71
Nc1nonc1-c1nc2cnccc2n1C1CCCCC1 | 2.55 | -1.48 | -1.01 | -0.43 | -3.77 | -1.77 | 0.28 | -3.11 | 1.87 | -0.65 | 0.39 | 1 | -0.52 | -2.06 | -3.54 | -1.65 | 0.74 | 4.2 | -2.26 | 0
Fc1ccc(-c2ncn(C3CCNCC3)c2-c2ccnc(Oc3ccccc3)n2)cc1 | 3.04 | -3.7 | -2.18 |  |  |  |  |  |  |  |  | -1.48 | -1.61 | 1.53 | 0.06 | 0.6 | 1.12 | 0.91 | 2.57 | 1.45
NS(=O)(=O)c1ccc(N/C=C2\C(=O)Nc3ccc4ncsc4c32)cc1 | 15.3 | -1.67 | 0.72 | 18.6 | 23.4 | 4.61 | 15 | 4.52 | 4.84 | 2.86 | 5.04 | -3.49 | -2.8 | 4.87 | 7.04 | 2.72 | 12.7 | -2.13 | 1.22 | 0.04
CCn1c(-c2nonc2N)nc2c(C#CCN)ncc(OCCCN)c21 | -0.18 | -0.3 | 3.44 | 2.31 | -5.03 | -2.25 | 0.63 | 2.51 | -4.32 | -2.6 | -2.79 | 2.33 | 7.14 | -0.54 | -3.54 | -2.56 | -5.7 | 1.34 | -2.08 | 0.33
COc1cc2c(cc1Nc1nc(Nc3ccsc3C(N)=O)c3cc[nH]c3n1)N(C(=O)CN(C)C)CCC2 | 1.75 | -1.49 | -0.38 |  |  | 2.67 | 6.9 | 1.18 | 0.18 | 2.28 | 3.18 | -1.65 | -0.66 | -0.16 | -1 | 0.01 | -0.22 | -1.18 | -3.17 | 1.85
NC(=O)c1sc(-n2cnc3cc(C(F)(F)F)ccc32)cc1OCc1ccccc1Br | 0.48 | -3.47 | 0.48 | 1.34 | 4.04 | 4.23 | 4.66 | 0.44 | -0.68 | 1.27 | 1.86 | -1.98 | -4.1 | 0.07 | 0.07 | 0.65 | 1.77 | 0.77 | -3.13 | -0.24
CCn1c(-c2nonc2N)nc2c(C#CC(C)(C)O)ncc(OCC3CCNCC3)c21 | 6.52 | -0.11 | 3.41 | -0.04 | 5.69 | 3.7 | 4.04 | 1.99 | 2.26 | 1.19 | 1.7 | -0.7 | 1.81 | 1.65 | 19.5 | -0.08 | -0.9 | 4.18 | -3.56 | 0
CCn1c(-c2nonc2N)nc2c(C#CC(C)(C)O)ncc(OC[C@@H]3CCCN3)c21 | 2.32 | -2.22 | -4.41 | 0.34 | 0.75 | 1.96 | 1.41 | 0.68 | -1.56 | 0.36 | 0.35 | -1.57 | -2.53 | -0.15 | 0.24 | 0.06 | 0.22 | 0.05 | 1.54 | -0.8
CCn1c(-c2nonc2N)nc2c(C#CC(C)(C)O)nc(O[C@@H](CN)c3ccccc3)cc21 | 0.99 | -2 | -2.07 | 1.44 | 1.33 | -1.84 | 2.96 | 1.2 | 0.11 | 1.29 | 0.23 | -0.59 | -3.25 | -0.44 | 0.33 | 2.44 | 3.42 | 6.5 | 1.86 | -1.08
NS(=O)(=O)c1ccc(-c2ccc3c(NC(=O)C4CC4)n[nH]c3c2)cc1 | 1.36 | 0.31 | -1.45 | 7.62 | 5.94 | 2.34 | -1.13 | 3.91 | 5.02 | 0.67 | 0.58 | -1.31 | -2.21 | 2.7 | 3.32 | 3.34 | 8.4 | -0.87 | -1.58 | -2.63
Cc1cc(-c2ccco2)cc(C)c1/C=C/c1cncc(-c2nn[nH]n2)c1 | 1.84 | -1.41 | -1.53 | 1.46 | 1.43 | 3.14 | 3.31 | 0.77 | -1.04 | 0.9 | 1.3 | -0.96 | -1.7 | -0.22 | 6.64 | 0.16 | -1.23 | -1.26 | 9.03 | 0.73
COc1cc(C=NNc2ncnc3c2cnn3Cc2ccccc2)ccc1O | -1.19 | -1.86 | -0.84 | -2.19 | -2.5 | -3.2 | -2.27 | -0.79 | -6.14 | -2.53 | -3.29 | 1.24 | 0.29 | -4.02 | -1.81 | 3.47 | 6.81 | -1.09 | 2.84 | 3.3
COc1cccc(COc2cc(-n3cnc4ccccc43)sc2C(N)=O)c1 | 3 | -1.99 | -1.01 | 1.67 | 8.88 | 1.92 | 4.36 | -0.06 | -2.46 | -0.12 | -0.04 | -3.25 | -2.74 | 0.82 | 1.56 | 1.62 | 3.63 | 1.38 | -0.71 | 2.22
